Screens deposited in PubChem by several laboratories.
Gli-Sufu block = antagonists of Gli-Sufu signaling | inhibition, % at 5 µM | Sufu-KO-LIGHT fibroblasts, Gli luciferase reporter luminescence | 0.74% of 340,000 active | AID 588413;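 active = inhibition above about 55%, limit read from the data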
697 NFkB inh = lowers PMA/ionomycin-induced NF-kB signal in 697 B cells. 697 B-cell NF-kB luciferase reporter, 16 h. inhibition, % at 4 µM. 0.33% of 330,000 active; in the data active = inhibition above about 35%
Mdm2-MdmX inh = human Mdm2/MdmX binding inhibition; SaOS-2 split-luciferase Mdm2/MdmX complementation, luminescence; inhibition, % at 8 µM; 3% of 330,000 active;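 active = inhibition of at least 50% at 8 µM in the primary screen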
Target sequence (O15151 whole entry, looked up): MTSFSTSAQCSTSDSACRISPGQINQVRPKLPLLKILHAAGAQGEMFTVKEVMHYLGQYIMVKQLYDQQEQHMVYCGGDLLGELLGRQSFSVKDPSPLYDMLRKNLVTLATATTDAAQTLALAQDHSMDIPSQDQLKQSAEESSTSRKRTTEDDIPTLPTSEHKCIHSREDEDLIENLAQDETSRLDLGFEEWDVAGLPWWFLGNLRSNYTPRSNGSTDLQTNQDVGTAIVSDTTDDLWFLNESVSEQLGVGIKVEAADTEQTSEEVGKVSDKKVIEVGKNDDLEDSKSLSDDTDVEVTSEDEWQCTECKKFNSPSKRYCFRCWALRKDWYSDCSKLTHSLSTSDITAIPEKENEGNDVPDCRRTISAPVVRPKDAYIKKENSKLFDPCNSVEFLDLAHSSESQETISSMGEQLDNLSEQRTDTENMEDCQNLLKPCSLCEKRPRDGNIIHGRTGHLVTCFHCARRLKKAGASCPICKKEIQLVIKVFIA
Target sequence (Q00987 whole entry, looked up): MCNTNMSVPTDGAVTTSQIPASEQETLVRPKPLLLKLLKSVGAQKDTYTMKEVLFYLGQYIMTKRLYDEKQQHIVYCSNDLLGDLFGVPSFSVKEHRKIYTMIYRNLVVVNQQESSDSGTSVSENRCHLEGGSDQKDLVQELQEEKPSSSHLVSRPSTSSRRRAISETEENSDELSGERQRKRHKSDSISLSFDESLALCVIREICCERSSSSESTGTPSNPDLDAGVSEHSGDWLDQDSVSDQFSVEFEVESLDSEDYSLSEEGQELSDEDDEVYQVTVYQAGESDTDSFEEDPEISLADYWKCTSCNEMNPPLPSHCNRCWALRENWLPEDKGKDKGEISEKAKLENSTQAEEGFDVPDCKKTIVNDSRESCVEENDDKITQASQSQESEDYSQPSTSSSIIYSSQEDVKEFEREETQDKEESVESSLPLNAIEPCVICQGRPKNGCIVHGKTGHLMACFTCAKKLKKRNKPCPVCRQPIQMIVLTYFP
Jurkat NFkB inh = lowers PMA/ionomycin-induced NF-kB signal in Jurkat cells | AID 435003 | PMA/ionomycin-induced NF-kB luciferase reporter, luminescence | inhibition, % at 4 µM | 0.53% of 330,000 active; in the data active = inhibition above about 50%
Beta cell apopt = blocks beta cell apoptosis; 0.8% of 300,000 active; protection from apoptosis, % (concentration not given with the values); INS-1E cytokine-induced death, ATP luminescence, 48 h; percent of positive-control rescue, neutral wells zero; AID 435005;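 active = Every replicate reaches about 75%, or at least half do and their mean reaches it too, limit read from the data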;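 note: higher means more ATP so stronger rescue from cytokine killing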
Mdm2-MdmX conf = confirmation of human Mdm2/MdmX interaction inhibitors. inhibition, % at 8 µM. shares compounds with Mdm2-MdmX inh. AID 489028. Mdm2-MdmX binding, luminescent assay. 55% of 10,000 active; in the data active = inhibition above about 40%
Full FLuc ctr = counter-screen for Mdm2/MdmX inhibitors: full-length luciferase. SaOS-2 full-length luciferase counterscreen, luminescence. shares compounds with Mdm2-MdmX inh. inhibition, % at 8 µM. 77% of 6,200 active;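 active = mean inhibition at 8 µM reaching about 37%, which flags the compound as non-specific, limit read from the data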;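 note: p53-null SaOS-2 cells with luciferase driven by a doxycycline-inducible promoter; compound on cells about two nights before reading with doxycycline added after day one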
Large screens that a line does not name were inactive (follow-up assays come after a bar, where shown). A selection: hits, their analogues and other compounds. The true share with any hit is near 4%.

CCCc1ccc(C2C3=C(CC(C)(C)CC3=O)NC3=C2C(=O)c2ccccc23)cc1 (centres undefined)	Mdm2-MdmX inh 76.0 | Mdm2-MdmX conf inactive
Cc1ccc(C(=O)N/C(=C\c2ccc(-c3ccc(Cl)cc3)o2)C(=O)NCCCN(C)C)cc1	Mdm2-MdmX inh 93.3, Beta cell apopt 109.7 | Mdm2-MdmX conf 94.4 | Full FLuc ctr 52.2
O=C(NC(Nc1cc(C(F)(F)F)ccc1Cl)C(=O)c1ccccc1)c1ccccc1 (centres undefined)	Mdm2-MdmX inh 52 | Mdm2-MdmX conf inactive
Fc1ccc(Nc2nc(NCc3ccco3)c3ccccc3n2)cc1	Mdm2-MdmX inh 77 | Mdm2-MdmX conf inactive
CC(C)(C)n1nc(-c2ccc(Cl)cc2)c2c(N)ncnc21	Mdm2-MdmX inh 81 | Mdm2-MdmX conf 63 | Full FLuc ctr 38
CN1Cc2cc(C(=O)c3cc(Cl)cc(CSc4ncccn4)c3O)cnc2NC1=O	Mdm2-MdmX inh 59 (no result: Gli-Sufu block) | Mdm2-MdmX conf 73 | Full FLuc ctr 89
COc1ccc(C(CC(=O)c2ccccc2)CC(=O)c2ccccc2)cc1	none
CN(CCO)c1cc(Sc2nc3ccccc3s2)c2nonc2c1[N+](=O)[O-]	Mdm2-MdmX inh 96.6 | Mdm2-MdmX conf 97.2 | Full FLuc ctr inactive
COc1ccc(CN2CCN(c3cc(C)nc4c5c(C)cc(C)nc5nn34)CC2)cc1F	none
COc1ccc(-c2noc(CN(C)C(=O)c3ccoc3C)n2)cc1OC	none
Cc1nc2ccccc2c(=O)n1Nc1cccc(Cl)c1	none
C(=N\Nc1nncc2ccccc12)/c1ccccc1	none
CN1CCN(c2ccc(Cl)cc2NC(=O)c2ccc(S(=O)(=O)N3CCCCCC3)cc2)CC1	Mdm2-MdmX inh 67 | Mdm2-MdmX conf inactive | Full FLuc ctr 72
COc1ccc(/C=C(/NC(=O)c2cccc([N+](=O)[O-])c2)C(=O)O)cc1OC	none
COc1cc(NC(=O)c2ccccc2Cl)c2ncccc2c1	Mdm2-MdmX inh 57 | Mdm2-MdmX conf 50 | Full FLuc ctr 52
Fc1cnc(N/N=C/c2ccc(-c3ccc(Br)cc3)o2)nc1N1CCOCC1	Mdm2-MdmX inh 59 | Mdm2-MdmX conf inactive
CCN1CCN(Cc2ccc(NC(=O)c3ccc(C)c(NC(=O)c4cccc(-c5cn[nH]c(=O)c5)c4)c3)cc2C(F)(F)F)CC1	Mdm2-MdmX inh 84 | Mdm2-MdmX conf 46 | Full FLuc ctr inactive
Cc1cccc(C)c1NC(=O)CN1C(=O)N(C)Cc2ccccc21	none
COC(=O)c1sc(NC(=O)c2c(C)noc2C)nc1C	none
Cc1ccc(N(C(=O)Cc2cccs2)C(C(=O)NC2CCCCC2)c2ccccn2)cc1C (centres undefined)	none
c1ccc(CNc2ncnc3c2cnn3Cc2ccccc2)cc1	Mdm2-MdmX inh 58 | Mdm2-MdmX conf 55 | Full FLuc ctr 70
COc1cc(OC)cc(-c2cc3ccc(OC)cc3cn2)c1	none
Cc1ccc2cc(CN(Cc3ccc(F)cc3)Cc3nnnn3C3CCCC3)c(=O)[nH]c2c1	none
Cc1ccc(S(=O)(=O)N2CCN(c3ncccn3)CC2)cc1C	none (no result: 697 NFkB inh, Mdm2-MdmX inh, Jurkat NFkB inh)
COc1ccccc1Nc1nc(NCCO)nc(N)c1[N+](=O)[O-]	Mdm2-MdmX inh 62 | Mdm2-MdmX conf inactive
C=C1C(=O)O[C@@H]2[C@H]3O[C@]3(C)CC/C=C(\C)CC[C@@H]12	Mdm2-MdmX inh 67.6 | Mdm2-MdmX conf 53.7 | Full FLuc ctr 62.2
CC(=O)Nc1cccc(C(=O)NNC(=O)c2n[nH]c(=O)c3ccccc23)c1	none
Cc1cccc(NC(=O)c2ccc3c(c2)OCCO3)c1	none (no result: Beta cell apopt)
O=C(CSc1nc2ccccc2[nH]1)c1ccccc1F	none
CCCCCCN=C(C)c1ccccc1O	none (no result: Beta cell apopt)
O=C(NCc1ccco1)c1ccccc1NS(=O)(=O)c1ccc(Cl)s1	none
Cc1cccc(/C=C/C(=O)c2ccc(NC3=NCCCS3)cc2)c1	Mdm2-MdmX inh 86 | Mdm2-MdmX conf 58 | Full FLuc ctr 57
COc1cc(/C=C2\SC(=O)NC2=O)ccc1Oc1ccc([N+](=O)[O-])cc1[N+](=O)[O-]	none
COc1ccc(CN(C2CCCCC2C)S(=O)(=O)c2ccc(S(=O)(=O)N(C)C)cc2)cc1OC (centres undefined)	none
COc1ccc(NC(=S)N(CCCN2CCCC2)Cc2cccn2Cc2ccc(Cl)cc2)cc1Cl	Mdm2-MdmX inh 85 | Mdm2-MdmX conf 57 | Full FLuc ctr 54
COc1ccc2sc(N(CCCN(C)C)C(=O)c3ccc(S(=O)(=O)N4CCCc5ccccc54)cc3)nc2c1	Mdm2-MdmX inh 80 (no result: Beta cell apopt) | Mdm2-MdmX conf 44 | Full FLuc ctr 64
Cn1c(-c2cccc(OCc3ccccc3)c2)nc2c1c(=O)[nH]c(=O)n2Cc1ccccc1	Mdm2-MdmX inh 85 | Mdm2-MdmX conf inactive
O=C(CSc1ncnc2ccccc12)NCCc1ccccc1	none
CCC(=O)OCC(=O)Nc1cc([N+](=O)[O-])ccc1Cl	none
CCCN(CC(=O)Nc1cc(Cl)cc(Cl)c1)CC(=O)Nc1ccc(F)c(F)c1F	Mdm2-MdmX inh 52 | Mdm2-MdmX conf inactive
COc1ccccc1/C=C(\NC(=O)c1ccc(OC)c(OC)c1)C(=O)Nc1cc([N+](=O)[O-])ccc1C	Mdm2-MdmX inh 59 | Mdm2-MdmX conf inactive
CC1CCCCN1CCNC(=O)c1ccc2c(=O)n(Cc3ccc(Cl)cc3)c(=S)[nH]c2c1 (centres undefined)	Mdm2-MdmX inh 78 | Mdm2-MdmX conf inactive
COc1ccc2c(c1)[nH]c(=O)c1sc3ccccc3c12	Mdm2-MdmX inh 60.3 | Mdm2-MdmX conf inactive
CCOC1=NN(c2ncc(C(F)(F)F)cc2Cl)C(=O)/C1=C/N(C)C	Mdm2-MdmX inh 70 | Mdm2-MdmX conf inactive
O=C(CN1C(=O)c2cccc3cccc(c23)C1=O)N1CCN(Cc2ccc3c(c2)OCO3)CC1	none
Cc1cc(NC(=O)C2CC(c3cccc(Br)c3)=NO2)no1 (centres undefined)	none
CCOC(=O)/C=c1\s/c(=C\c2ccc3c(c2)OCCO3)c(=O)n1CC(=O)NCC1CCCO1 (centres undefined)	none
CCc1ccc(C(=O)Nc2cc(C)on2)o1	none
COc1cc(NC(=O)c2cc(-c3ccccc3Cl)on2)cc(OC)c1OC	Mdm2-MdmX inh 65.1 | Mdm2-MdmX conf 54.4 | Full FLuc ctr 52.1
O=C1N(c2ccccc2)C[C@@H]2C[C@@H](c3cccs3)N3CCC[C@@]123	none
Cc1ccc(CNC(=O)Cc2csc(Nc3nc(=S)[nH]c4ccccc34)n2)cc1	Mdm2-MdmX inh 57 (no result: Gli-Sufu block) | Mdm2-MdmX conf 42 | Full FLuc ctr 102
CC(C)(C)C(=O)Nc1cc(NC(=O)C(C)(C)C)cc(C(=O)NNC(=O)c2ccncc2)c1	none
